Unmarked numbers belong to inactive results. For some assays here: Results with a measured potency or affinity are listed apart. Activity calls are given as the source filed them. Unless noted, the rule behind the calls is not given here.
What was measured:
[1] = antimalarial activity against Dd2 strain (AID 2302;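 active = growth inhibition above 50% at the single 2 µM test dose, taken to imply half-maximal potency below 2 µM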;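 note: 0% = DMSO untreated growth and 100% = chloroquine plus artemisinin killed control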); conditions: P. falciparum Dd2 in RBCs, LDH growth readout, 72 h; at 2 µM; stronger effect = higher value
[2] = HepG2 cytotoxicity, primary screen, cytotoxicity control for P. falciparum antimalarial project, cell-based, ATP luminescence (AID 2303;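 active = inhibition above 50%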;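 note: 0% = DMSO wells and 100% = digitonin-killed cells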); conditions: HepG2 viability, 24-48 h, at 10 µM, stronger effect = higher value
[3] = target: L-lactate dehydrogenase (Plasmodium falciparum (isolate CDC / Honduras)) (UniProt Q27743); experiment: PfLDH activity inhibition – cell lysate, 3D7 strain, counter-screen for P. falciparum growth inhibition project (AID 2304);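 note: 0% = vehicle and 100% = reference inhibitor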; conditions: P. falciparum 3D7 crude extract, LDH APAD/NBT absorbance; at 2 µM; stronger effect = higher value
[4] = inhibition of 3D7 malaria parasite growth – strain 3D7 (AID 2306);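 note: 0% = DMSO wells and 100% = chloroquine plus artemisinin control wells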; conditions: P. falciparum 3D7 erythrocytic growth, LDH absorbance, 72 h; at 2 µM; stronger effect = higher value
[5] = target: Calcium-dependent protein kinase 1 (Plasmodium falciparum (isolate 3D7)) (UniProt P62344); experiment: PfCDPK1 kinase inhibitors, biochemical, TCAMS library (AID 1159585; cut-off not given, nearly all actives have IC50 up to about 0.98 µM;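 note: inhibitors leave more ATP so luminescence rises with inhibition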); conditions: recombinant PfCDPK1, Kinase-Glo ATP depletion luminescence
[6] = target: Plasmodium falciparum protein kinase 6 (PK6, PF3D7_1337100) (UniProt Q8IDW1); experiment: PfPK6 kinase inhibitors, biochemical, TCAMS library (AID 1159586); conditions: recombinant PfPK6, Kinase-Glo ATP depletion luminescence
[7] = target: Protein kinase 7 (PK7), Plasmodium falciparum 3D7 (PF3D7_0213400) (UniProt Q7YTF7); experiment: inhibition of Plasmodium PK7 catalytic activity – biochemical, TCAMS antimalarial set, Kinase-Glo luminescence (AID 1159587); conditions: recombinant PfPK7, Kinase-Glo ATP depletion luminescence
[8] = target: Calcium-dependent protein kinase 4 (Plasmodium falciparum (isolate 3D7)) (UniProt Q8IBS5); experiment: PfCDPK4 kinase inhibitors, biochemical, TCAMS library (AID 1159588; cut-off not given, nearly all actives have IC50 up to about 0.91 µM); conditions: recombinant PfCDPK4, Kinase-Glo ATP depletion luminescence
Calcium-dependent protein kinase 4 (Plasmodium falciparum (isolate 3D7)), sequence (Q8IBS5 whole entry, looked up): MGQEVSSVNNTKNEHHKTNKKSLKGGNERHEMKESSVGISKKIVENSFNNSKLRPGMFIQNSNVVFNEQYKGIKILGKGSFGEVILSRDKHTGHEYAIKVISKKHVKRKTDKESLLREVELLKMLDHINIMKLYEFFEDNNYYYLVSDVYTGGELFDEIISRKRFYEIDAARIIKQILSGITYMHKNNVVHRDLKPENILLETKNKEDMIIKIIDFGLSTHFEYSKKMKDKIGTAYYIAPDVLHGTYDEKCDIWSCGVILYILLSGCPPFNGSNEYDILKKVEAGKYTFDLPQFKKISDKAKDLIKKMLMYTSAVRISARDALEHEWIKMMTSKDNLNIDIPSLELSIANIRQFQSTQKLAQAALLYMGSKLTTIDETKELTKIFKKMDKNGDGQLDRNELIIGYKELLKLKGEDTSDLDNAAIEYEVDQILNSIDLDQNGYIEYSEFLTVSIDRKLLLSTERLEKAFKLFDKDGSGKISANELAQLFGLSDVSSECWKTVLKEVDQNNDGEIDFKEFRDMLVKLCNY

Plasmodium falciparum protein kinase 6 (PK6, PF3D7_1337100), sequence (Q8IDW1 1-305): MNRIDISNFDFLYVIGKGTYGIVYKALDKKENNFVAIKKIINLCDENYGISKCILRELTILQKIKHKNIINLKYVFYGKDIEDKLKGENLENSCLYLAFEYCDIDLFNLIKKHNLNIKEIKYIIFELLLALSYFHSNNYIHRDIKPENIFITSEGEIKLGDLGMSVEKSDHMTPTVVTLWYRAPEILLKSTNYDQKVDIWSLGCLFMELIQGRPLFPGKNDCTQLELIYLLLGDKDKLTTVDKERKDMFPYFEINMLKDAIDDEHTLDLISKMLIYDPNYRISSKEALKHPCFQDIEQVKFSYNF
Protein kinase 7 (PK7), Plasmodium falciparum 3D7 (PF3D7_0213400), sequence (Q7YTF7 1-343): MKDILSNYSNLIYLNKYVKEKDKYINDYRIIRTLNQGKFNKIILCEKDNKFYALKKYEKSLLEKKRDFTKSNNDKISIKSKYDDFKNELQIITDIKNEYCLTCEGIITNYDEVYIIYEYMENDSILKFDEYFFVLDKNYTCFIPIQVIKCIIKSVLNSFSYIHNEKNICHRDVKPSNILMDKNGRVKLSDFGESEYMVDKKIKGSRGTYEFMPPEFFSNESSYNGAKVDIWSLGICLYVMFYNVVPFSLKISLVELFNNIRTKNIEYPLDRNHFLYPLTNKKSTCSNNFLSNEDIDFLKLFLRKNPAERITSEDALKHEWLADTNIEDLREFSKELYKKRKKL
L-lactate dehydrogenase (Plasmodium falciparum (isolate CDC / Honduras)), sequence (Q27743 whole entry, looked up): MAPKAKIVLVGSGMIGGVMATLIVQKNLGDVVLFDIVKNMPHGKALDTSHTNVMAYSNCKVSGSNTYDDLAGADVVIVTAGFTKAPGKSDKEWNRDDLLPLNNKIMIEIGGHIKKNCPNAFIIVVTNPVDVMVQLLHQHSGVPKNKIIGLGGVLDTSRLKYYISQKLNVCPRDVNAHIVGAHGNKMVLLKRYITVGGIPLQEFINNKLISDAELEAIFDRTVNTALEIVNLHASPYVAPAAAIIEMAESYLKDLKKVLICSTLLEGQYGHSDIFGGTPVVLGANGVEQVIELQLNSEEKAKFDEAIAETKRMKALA
Calcium-dependent protein kinase 1 (Plasmodium falciparum (isolate 3D7)), sequence (P62344 whole entry, looked up): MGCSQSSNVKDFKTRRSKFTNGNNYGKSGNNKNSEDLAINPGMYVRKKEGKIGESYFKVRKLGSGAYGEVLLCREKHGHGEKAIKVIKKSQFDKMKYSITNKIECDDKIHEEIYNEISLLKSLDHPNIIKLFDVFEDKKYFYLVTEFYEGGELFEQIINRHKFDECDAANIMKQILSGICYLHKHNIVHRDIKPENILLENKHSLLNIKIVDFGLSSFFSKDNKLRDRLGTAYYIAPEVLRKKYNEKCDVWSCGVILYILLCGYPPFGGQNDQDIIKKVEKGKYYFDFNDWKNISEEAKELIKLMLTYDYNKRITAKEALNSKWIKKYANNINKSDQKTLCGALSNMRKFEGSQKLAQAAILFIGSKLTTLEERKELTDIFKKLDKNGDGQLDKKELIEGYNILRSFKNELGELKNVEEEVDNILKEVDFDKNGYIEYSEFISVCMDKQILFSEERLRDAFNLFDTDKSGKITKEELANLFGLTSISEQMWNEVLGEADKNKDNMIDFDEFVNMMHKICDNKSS

Structure (SMILES) | growth inhibition [1] | inhibition [2] | inhibition [3] [%] | growth inhibition [4] | outcome [5] | outcome [6] | outcome [7] | outcome [8]
O=C(/C=C/c1ccc(C(F)(F)F)cc1)N1CCC(CCN2CCC(c3c[nH]c4ccccc34)CC2)CC1 | 77% (active) | 70% (active) | -11 | 100% (active) | inactive | inactive | inactive | inactive
Cc1cc(=O)c2cc(Oc3ccc(OC(F)(F)F)cc3)ccc2[nH]1 | 71% (active) | 20% | -2 | 86% (active) | inactive | inactive | inactive | inactive
Cc1[nH]c(C)c(-c2ccc(-c3ccc(OC(F)(F)F)cc3)nc2)c(=O)c1Cl | 95% (active) | 11% | -6 | 95% (active) | inactive | inactive | inactive | inactive
CN(C)CCN1CCN(CCCN2c3ccccc3Sc3ccc(C(F)(F)F)cc32)CC1 | 61% (active) | 98% (active) | -2 | 99% (active) | inactive | inactive | inactive | inactive
CCc1cn2c3c(cc(C(=O)N[C@@H](Cc4ccccc4)[C@H](O)CNC4CCOCC4)cc13)N(C(C)C)S(=O)(=O)CC2 | 99% (active) | 0% | -2 | 98% (active) | inactive | inactive | inactive | inactive
COc1ccc2ncc(F)c([C@H](O)CN3CCC(NCc4ccc5c(c4)OCCO5)CC3)c2c1 | 99% (active) | 1% | -5 | 102% (active) | inactive | inactive | inactive | inactive
CS(=O)(=O)c1ccc(-c2nc(NCC3CCCCC3)cc(C(F)(F)F)n2)cc1 | 76% (active) | -9% | 2 | 83% (active) | inactive | inactive | inactive | inactive
O=C(NCc1ccccc1)c1nn(CCCN2CCC(N3CCCC3)CC2)cc1-c1ccc(Cl)c(Cl)c1 | 89% (active) | 29% | 0 | 103% (active) | inactive | inactive | inactive | inactive
O=C(Nc1ccc(CN2CCOCC2)cc1)c1ccc(-c2ccc(Cl)cc2)o1 | 11% | 22% | -6 | 98% (active) | inactive | inactive | inactive | inactive
CCCCCOc1ccc(C(O)C(CN2CCCCC2)c2ccccc2)cc1 (stereo not given) | 95% (active) | 11% | 5 | 98% (active) | inactive | inactive | inactive | inactive
COc1cccc2cc(C(=O)N[C@@H](CC(C)C)C(=O)N[C@H](/C=N/NC(=O)OC(C)(C)C)Cc3ccccc3)oc12 | 88% (active) | 11% | 0 | 99% (active) | inactive | inactive | inactive | inactive
CNCCCn1c(N(C)C)nc2cc(-n3cnc4cc(-c5ccc(Cl)cc5)sc4c3=O)ccc21 | 27% | 39% | 1 | 86% (active) | inactive | inactive | inactive | inactive
O=C(N[C@@H](Cc1ccccc1)C(=O)NCCN1CCCCC1)c1ccc(O)c(-c2ccc(Cl)c(Cl)c2)c1 | 97% (active) | 6% | -3 | 99% (active) | inactive | inactive | inactive | inactive
COc1ccc(CCNc2nc(SCc3ccccc3Cl)nc3ccccc23)cc1OC | 2% | 27% | 0 | 94% (active) | inactive | inactive | inactive | inactive
CS(=O)(=O)NCCCNCc1ccc(-c2cccc(-c3nc4ccc(F)cc4[nH]3)c2)cc1 | 1% | 15% | 5 | 98% (active) | inactive | inactive | inactive | inactive
CN1CCC(NCc2cccc(-c3ccc(S(=O)(=O)NCc4ccccc4)c(F)c3)c2)CC1 | 99% (active) | 94% (active) | -8 | 99% (active) | inactive | inactive | inactive | inactive
FC(F)(F)c1ccc2nc(-c3cccc(-c4cccc(CNCC5CCCO5)c4)c3)[nH]c2c1 (stereo not given) | 96% (active) | 23% | -2 | 100% (active) | inactive | inactive | inactive | inactive
CN=C(NC)c1cccc(NC(=O)C=Cc2ccc(C=CC(=O)Nc3cccc(C(=NC)NC)c3)cc2)c1 | 99% (active) | 21% | 2 | 98% (active) | inactive | inactive | inactive | inactive
O=C(/C=C/c1ccc([N+](=O)[O-])cc1)N1CCC(NS(=O)(=O)c2ccc(Br)cc2)CC1 | 5% | 0% | -4 | 93% (active) | inactive | inactive | inactive | inactive
O=C(/C=C/c1ccc(Cl)c(Cl)c1)NCCCCCCN1CCCN(C(=O)Nc2ccc(Cl)c(Cl)c2)CC1 | 8% | 25% | -1 | 100% (active) | inactive | inactive | inactive | inactive

Structure (SMILES) | growth inhibition [1] | inhibition [2] | inhibition [3] [%] | growth inhibition [4] | outcome [5] | outcome [6] | outcome [7] | outcome [8]
Cc1c(CNCCCNc2cc(=O)c3ccccc3[nH]2)sc(C(F)F)c1Br | 29% | 0% | 5 | 98% (active) | inactive | inactive | inactive | inactive
COc1ccc(S(=O)(=O)Nc2ccc(C(=O)NCc3ccccc3C(F)(F)F)cc2)cc1N1CCN(CC2CC2)CC1 | 5% | 27% | -3 | 92% (active) | inactive | inactive | inactive | inactive
O=C(/C=C/c1ccc(Cl)c(Cl)c1)NC1CCC(CN2CCC(c3nc4ccccc4n3CCCO)CC2)CC1 (stereo not given) | 28% | 28% | -5 | 99% (active) | inactive | inactive | inactive | inactive
CN(CCCCNC(=O)c1cc2ccccc2[nH]1)C1CC2(CCN(C(=O)OC(C)(C)C)CC2)c2ccccc21 (stereo not given) | 75% (active) | 12% | 2 | 86% (active) | inactive | inactive | inactive | inactive
CCCCc1cc(NCc2ccncc2)nc(Nc2ccc(OC)cc2)n1 | 22% | 11% | 0 | 93% (active) | inactive | inactive | inactive | inactive
c1cc(CNCCc2ccncc2)cc(-c2cccc(-c3nc4ccccc4[nH]3)c2)c1 | 88% (active) | 21% | 1 | 100% (active) | inactive | inactive | inactive | inactive
Cc1ccc(Nc2nc(NN=Cc3cccc(O)c3)nc(Nc3ccc([N+](=O)[O-])cc3)n2)cc1C | 69% (active) | -2% | 5 | 101% (active) | inactive | inactive | inactive | inactive
COc1cccc(NC(=O)c2nc(N3CCN(c4ccncc4)CC3)ccc2Cl)c1 | 65% (active) | 14% | 1 | 97% (active) | inactive | inactive | inactive | inactive
Cc1ccc2sc(N3CCN(C(=O)c4ccc([N+](=O)[O-])o4)CC3)nc2c1C | 86% (active) | -7% | 5 | 90% (active) | inactive | inactive | inactive | inactive
COc1cccc(OC)c1C(=O)N1CCC2(CC1)C(=O)N(CC(=O)NC1CCCCC1)CN2c1ccccc1 | 91% (active) | 16% | 5 | 92% (active) | inactive | inactive | inactive | inactive
O=C(NCCN1CCC(NC(=O)c2ccc(-c3ccccn3)s2)CC1)c1cccc(C(F)(F)F)c1 | 24% | 4% | -4 | 97% (active) | inactive | inactive | inactive | inactive
NC(=NCCc1ccccc1Cl)c1ccc2ccccc2c1 | 11% | 25% | -2 | 88% (active) | inactive | inactive | inactive | inactive
COc1ccc(Nc2nccc(N3CCC(NS(=O)(=O)c4ccc(NC(C)=O)cc4)C3)n2)cc1 (stereo not given) | 16% | 3% | -2 | 100% (active) | inactive | inactive | inactive | inactive
O=C(NCc1cccc(CN2CCOCC2)c1)c1cc(Br)cc(N2CCN(c3ccncc3)CC2)c1 | 29% | 25% | -2 | 99% (active) | inactive | inactive | inactive | inactive
COc1ccc2nccc(NC(=O)N3CCC(NCc4cc5c(F)ccc(F)c5[nH]4)CC3)c2n1 | 40% | 6% | -2 | 99% (active) | inactive | inactive | inactive | inactive
O=C(/C=C/c1cccc(Br)c1)NCCCCCN1CCC(c2c[nH]c3ccccc23)CC1 | 15% | 38% | 0 | 100% (active) | inactive | inactive | inactive | inactive
CN(C)CCN(Cc1ccccc1-c1ccc(CNCCc2ccccc2)cc1)C(=O)c1ccccc1 | 97% (active) | 81% (active) | -3 | 95% (active) | inactive | inactive | inactive | inactive
O=C(NCCCN1CCC(N2CCCCC2)CC1)c1ccc(N2CCOc3ccccc32)s1 | 12% | 37% | 4 | 101% (active) | inactive | inactive | inactive | inactive
Cc1c(C)n(C2CCCCC2)c2ncnc(OC3CCN(CC(=O)NC4CC4)CC3)c12 | 72% (active) | 21% | -2 | 94% (active) | inactive | inactive | inactive | inactive
Clc1ccc(CNC2CCN(CC3CCCCC3)CC2)cc1 | 15% | 12% | 5 | 92% (active) | inactive | inactive | inactive | inactive

From PubChem BioAssay
